# Results filed as inconclusive are left out. Where a call stands in place of a potency, no number is given. The source made the active and inactive calls. The call rests on the fitted dose curve; in most records, active means well fitted inhibition curve with a large enough effect; inconclusive means small, poorly fitted or top-dose-only effect; inactive means flat fitted curve, though single readings scatter. Peptide text beside a SMILES is read from it.
# What was measured:
# Experiment in all cases: qHTS profiling for inhibitors of Plasmodium falciparum proliferation (AID 504749); further: nearly all actives have a fitted effect of over 60% in size
# Conditions in all cases: P. falciparum in erythrocytes, SYBR Green DNA, 72 h; series mostly up to 12.8 µM
# [1] = tested on: AA1029
# Procedure, shortened: (§1)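 P. falciparum-infected erythrocytes (0.3% parasitemia, 2.5% hematocrit) incubated with compound 72 h at 37 C, 5% CO2. Parasite DNA detected by SYBR Green after lysis, overnight at room temperature; normalised to 0.29 uM artemisinin and DMSO.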
# [2] = tested on: ATS189
# Procedure, shortened: as §1
# [3] = tested on: ATS95
# Procedure, shortened: as §1
# [4] = tested on: CP237
# Procedure, shortened: as §1
# [5] = tested on: CP252
# Procedure, shortened: as §1
# [6] = tested on: CP260
# Procedure, shortened: as §1
# [7] = tested on: CP265
# Procedure, shortened: as §1
# [8] = tested on: CP269
# Procedure, shortened: as §1
# [9] = tested on: CP286
# Procedure, shortened: as §1
# [10] = tested on: CP305
# Procedure, shortened: as §1
# [11] = tested on: CP315
# Procedure, shortened: as §1
# [12] = tested on: CP329
# Procedure, shortened: as §1
# [13] = tested on: N140
# Procedure, shortened: as §1
# [14] = tested on: PAD
# Procedure, shortened: as §1
# [15] = tested on: PC15
# Procedure, shortened: as §1
# [16] = tested on: PC49
# Procedure, shortened: as §1
# [17] = tested on: TAB113
# Procedure, shortened: as §1
# [18] = tested on: TAB165
# Procedure, shortened: as §1
# [19] = tested on: JCK
# Procedure, shortened: as §1
# Potency means the concentration at half of the fitted maximal effect.
SMILES,Potency [1],Potency [2],Potency [3],Potency [4],Potency [5],Potency [6],Potency [7],Potency [8],Potency [9],Potency [10],Potency [11],Potency [12],Potency [13],Potency [14],Potency [15],Potency [16],Potency [17],Potency [18],Potency [19]
COC1C=CO[C@@]2(C)Oc3c(C)c(O)c4c(O)c(c(C=NN5CCN(C)CC5)c(O)c4c3C2=O)NC(=O)/C(C)=C\C=CC(C)C(O)[C@@H](C)C(O)C(C)[C@H](OC(C)=O)C1C (stereo not given in full),2000 nM (active),1580 nM (active),2510 nM (active),355 nM (active),3160 nM (active),1410 nM (active),5010 nM (active),4260 nM (active),2510 nM (active),3790 nM (active),4780 nM (active),3380 nM (active),199 nM (active),282 nM (active),398 nM (active),1410 nM (active),316 nM (active),141 nM (active),
CN1CC(=O)N=C1N,inactive,inactive,inactive,inactive,inactive,inactive,inactive,inactive,inactive,inactive,inactive,inactive,inactive,inactive,inactive,inactive,inactive,inactive,inactive
C[C@]12CCC(=O)C=C1CCC1C2C(=O)C[C@]2(C)C1CC[C@]2(O)C(=O)CO (stereo not given in full),inactive,inactive,inactive,inactive,inactive,inactive,inactive,inactive,inactive,inactive,inactive,inactive,inactive,inactive,inactive,inactive,inactive,inactive,inactive
CC(=O)N[C@H](CC(C)C)C(=O)O,inactive,inactive,inactive,inactive,inactive,,inactive,inactive,inactive,inactive,inactive,inactive,inactive,inactive,inactive,inactive,inactive,inactive,inactive
COc1ccc2cc(C(C)CO)ccc2c1 (stereo not given),inactive,inactive,inactive,inactive,inactive,inactive,inactive,inactive,inactive,inactive,inactive,inactive,inactive,inactive,inactive,inactive,,inactive,inactive
COC(=O)C(Cc1ccccc1)NC(=O)C(N)CC(=O)O (stereo not drawn) (H-Asp-Phe-OMe; configuration not given here),inactive,inactive,inactive,inactive,inactive,inactive,inactive,inactive,inactive,inactive,inactive,inactive,inactive,inactive,inactive,inactive,inactive,inactive,inactive
Nc1nc2ncc(CNc3ccc(C(=O)NC(CCC(=O)O)C(=O)O)cc3)nc2c(=O)[nH]1 (stereo not given),inactive,inactive,,inactive,inactive,inactive,inactive,inactive,inactive,inactive,inactive,inactive,inactive,inactive,inactive,inactive,inactive,inactive,inactive
CCC(C)C(=O)OC1CCC=C2C=CC(C)C(CCC3CC(O)CC(=O)O3)[C@@H]21 (stereo not given in full),inactive,inactive,inactive,inactive,inactive,inactive,inactive,inactive,inactive,inactive,inactive,inactive,inactive,inactive,inactive,inactive,,inactive,inactive
CC[C@@]12CCCN3CCc4c(n(c5ccccc45)[C@](O)(C(=O)OC)C1)C32 (stereo not given in full),inactive,inactive,inactive,inactive,inactive,inactive,inactive,inactive,inactive,inactive,inactive,inactive,inactive,inactive,inactive,inactive,inactive,inactive,inactive
COc1cc(C2c3cc4c(cc3C(O[C@@H]3OC5COC(c6cccs6)OC5C(O)C3O)C3COC(=O)C23)OCO4)cc(OC)c1O (stereo not given in full),2240 nM (active),2240 nM (active),2510 nM (active),2240 nM (active),1120 nM (active),1120 nM (active),2820 nM (active),1690 nM (active),1260 nM (active),1690 nM (active),3790 nM (active),4260 nM (active),1000 nM (active),2000 nM (active),4470 nM (active),4470 nM (active),2240 nM (active),1410 nM (active),4470 nM (active)
COC(=O)N/N=C/C1=C[N+](=O)c2ccccc2[N+]1=O,inactive,inactive,inactive,inactive,inactive,inactive,inactive,inactive,inactive,inactive,inactive,inactive,inactive,inactive,inactive,inactive,inactive,inactive,inactive
OCC1O[C@H](OC2C(CO)O[C@@](O)(CO)C2O)C(O)C(O)C1O (stereo not given in full),inactive,inactive,inactive,inactive,inactive,inactive,inactive,inactive,inactive,inactive,inactive,inactive,inactive,inactive,inactive,inactive,inactive,inactive,inactive
CC(=O)N[C@@H]1C(O)OC(CO)C(O)C1O (stereo not given in full),inactive,inactive,inactive,inactive,inactive,inactive,inactive,inactive,inactive,inactive,inactive,inactive,inactive,inactive,inactive,inactive,inactive,inactive,inactive
C[C@]12C=CC(=O)C=C1CCC1C2C(O)C[C@]2(C)C1CC[C@]2(O)C(=O)CO (stereo not given in full),inactive,inactive,inactive,inactive,inactive,inactive,inactive,inactive,inactive,inactive,inactive,inactive,inactive,inactive,inactive,inactive,inactive,inactive,inactive
CC1(C)OC2CC(=O)OC[C@@]23C1CC(=O)[C@]1(C)C3CC[C@@]2(C)C(c3ccoc3)OC(=O)C3O[C@@]321 (stereo not given in full),inactive,inactive,inactive,inactive,inactive,inactive,inactive,inactive,inactive,inactive,inactive,inactive,inactive,inactive,inactive,inactive,inactive,inactive,inactive
C[C@]1(c2ccccc2)OC(C(=O)O)=CC1=O,inactive,inactive,inactive,inactive,inactive,inactive,inactive,inactive,inactive,inactive,inactive,inactive,inactive,inactive,inactive,inactive,inactive,inactive,inactive
CN(C)CCCOC1C(C(O)CO)OC2OC(C)(C)O[C@@H]21 (stereo not given in full),inactive,inactive,inactive,inactive,inactive,,inactive,inactive,inactive,inactive,inactive,inactive,inactive,inactive,inactive,inactive,inactive,inactive,inactive
CNC1C(OC2C(O[C@@H]3C(O)C(O)[C@@H](N=C(N)N)C(O)C3N=C(N)N)OC(C)[C@@]2(O)CO)OC(CO)C(O)C1O (stereo not given in full),inactive,inactive,inactive,inactive,inactive,inactive,inactive,inactive,inactive,inactive,inactive,inactive,inactive,,inactive,inactive,inactive,inactive,inactive

# — PubChem BioAssay (NCATS)
